Screens: PubChem, The Scripps Research Institute Molecular Screening Center
Hits are enriched below; roughly 4.1% of the tested compounds scored in any of these assays.
hgDAF12 agonist: activates the H. glycines DAF-12 receptor ligand-binding domain | activation, % at 6.8 µM | actives 1.8% (n = 370,000) | HEK293 GAL4-hgDAF12 UAS-luciferase reporter, agonist luminescence; normalized to butyrate control;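 active = activation above a cutoff set at the mean of all screened compounds plus 3 SD, cut at about 10% in these data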;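 note: 0% = DMSO wells and 100% = sodium butyrate wells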
DAX1 inh-1: blocks DAX1 repression of SF-1 activated StAR promoter; AID 652010; inhibition, % at 6.8 µM; actives 1.1% (n = 370,000); HEK293T StAR-luciferase reporter, SF-1/DAX-1 repression relief;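 active = inhibition above the mean over all tested compounds plus 3 SD, cut at about 3.6% in these data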;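 note: 0% = DAX-1 cells with DMSO and 100% = cells lacking DAX-1 with DMSO; higher inhibition means more luminescence from relief of DAX-1 repression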
DAX1 inh-2: inhibits human nuclear receptor DAX1 | P51843 | HEK293 Gal4-DAX1 luciferase reporter, luminescence | inhibition, % at 6.75 µM | actives 0.99% (n = 340,000);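 active = inhibition above the mean over all tested compounds plus 3 SD, cut at about 4.2% in these data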;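 note: 0% = DAX1-transfected cells with DMSO and 100% = empty-vector control cells with DMSO; inhibition shows as a rise in luminescence from relieved DAX1 repression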
Target sequence (P51843 207-470 limits assumed): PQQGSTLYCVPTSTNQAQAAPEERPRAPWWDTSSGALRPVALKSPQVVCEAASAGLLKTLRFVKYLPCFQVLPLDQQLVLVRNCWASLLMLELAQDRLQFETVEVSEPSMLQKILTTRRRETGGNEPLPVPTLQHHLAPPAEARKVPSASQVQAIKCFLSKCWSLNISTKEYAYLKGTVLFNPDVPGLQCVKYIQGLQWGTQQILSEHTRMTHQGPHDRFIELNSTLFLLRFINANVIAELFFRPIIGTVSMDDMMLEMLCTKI
hcDAF12 agonist: H. contortus DAF-12 activation, primary screen; HEK293 hcDAF-12 lit1-tk-luc reporter, luminescence; 0% DMSO, 100% Δ7-dafachronic acid; activation, % at 6.8 µM; actives 1.4% (n = 370,000); AID 652067;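 active = activation above the mean of all tested compounds plus 3 SD, cut at about 5.5% in these data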;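 note: 100% = response to 3 µM Δ7-dafachronic acid high control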
ssDAF12 agonist: S. stercoralis DAF-12 activation, primary screen. activation, % at 6.8 µM. HEK293 ssDAF-12/GRIP1 lit1-tk-luc reporter, luminescence; % of 3 µM dafachronic acid response. actives 1% (n = 370,000). AID 652126;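 active = activation above the mean over all tested compounds plus 3 SD, cut at about 0.9% in these data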;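 note: 0% = DMSO-only wells and 100% = 3 µM delta7-dafachronic acid wells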
* marks the source's active call; other numbers are inactive results; . = no result given.

SMILES | hgDAF12 agonist | DAX1 inh-1 | DAX1 inh-2 | hcDAF12 agonist | ssDAF12 agonist
C[C@@H]1CN([C@@H](C)CO)C(=O)c2cc(NC(=O)Nc3ccccc3)ccc2O[C@H]1CN(C)C(=O)Nc1cccc2ccccc12 | . | . | 1 | . | .
CC1(C(=O)NC2CCCC2)CCC(=O)N1C1CCN(Cc2ccccc2)CC1 (stereo not drawn) | 1 | 0 | . | 1 | -1
COc1ccc(C(=O)Nc2nnc(Cc3ccc(OC)c(OC)c3)s2)c(OC)c1 | 0 | -2 | -1 | -2 | -2
CCCCC(=O)N/C(N)=N/c1nc2ccccc2o1 | 12* | 1 | 16* | 1 | 0
Cc1ccccc1Nc1nc(N)nc(COC(=O)c2cccn2C)n1 | 8 | 3 | 5.5* | 2 | 0
COc1cc(-c2cc(NC=O)c3ncc(-c4ccccc4)n3c2)cc(OC)c1OC | -2 | -1 | . | -2 | -1
COc1ccc(C(=O)C(=NN)c2ccccc2)cc1 | 12* | 3 | 1 | 0 | 0
CC1CCN(C(=O)c2[nH]cnc2C(=O)N(C)CCO)CC1 | 0 | 0 | . | -1 | -1
COc1cc(C(C[N+](=O)[O-])c2c(C)cc3ccccn23)ccc1O (stereo not drawn) | 1 | 0 | 4.4* | 1 | 0
CC(=O)N(O)c1ccc(C=Cc2ccccc2)cc1 | 6 | 0 | . | 4 | -1
Cc1cc(C)cc(NC(=O)COC(=O)c2n[nH]c3ccccc23)c1 | 12* | 0 | 1 | 1 | -1
Cc1cc(CSc2ccc(Cl)cc2)ccc1N | 3 | 0 | 2 | 1 | 0
CCOc1cc(C(=S)N2CCOCC2)ccc1OC(=O)/C=C/c1ccc(OC)c(OC)c1 | 11* | 0 | -1 | -1 | -2
Cc1ccc(OCC(=O)N2CCN(c3ccc([N+](=O)[O-])c(N4CCOCC4)c3)CC2)cc1 | 2 | -2 | 1 | 0 | -2
CCc1ccc(-c2nc(CS(=O)CC(=O)O)c(C)o2)cc1 (stereo not drawn) | 12* | 1 | -2 | 2 | 0
Cn1cncc1C#Cc1c(C=O)n(C)c2ccccc12 | -3 | 1 | 0 | -2 | -1
CCOc1ccc(N(C(C)=O)C2C=CS(=O)(=O)C2)cc1 (stereo not drawn) | 3 | 0 | 5.3* | 0 | -1
COc1cccc(S(=O)(=O)N(C)C[C@@H]2Oc3ncc(Br)cc3C(=O)N([C@H](C)CO)C[C@@H]2C)c1 | -3 | 0 | . | -2 | 1.2*
COC(=O)c1ccccc1NC(=O)c1onc(C)c1Cl | 3 | 0 | 1 | 0 | -1
COc1ccccc1CCn1cnc(-c2ccc(Cl)cc2)c1CC(C)C | -3 | 0 | . | -2 | -1
CC(C)Oc1ccc(CN2CCC2(C)C(=O)Nc2cnc3ccccc3c2)cc1 (stereo not drawn) | -4 | -2 | . | -2 | -2
OC(c1ccccc1)(c1ccccc1)C1CCN(CCCOc2ccc(-c3cncnc3)cc2)CC1 | 2 | 3 | . | -2 | -1
COc1ccc(C)cc1S(=O)(=O)N1CCC(C(=O)NC2CCCC2)CC1 | 0 | 0 | 1 | 0 | -1
COc1cccc(C(=O)C[n+]2ccccc2/C=N/O)c1 | 3 | 0 | 0 | 1 | 1.2*
CCN(C(=O)CSc1nnnn1-c1ccc(Cl)cc1)C1CCS(=O)(=O)C1 (stereo not drawn) | -1 | 4.0* | 1 | 0 | -1
SMILES | hgDAF12 agonist | DAX1 inh-1 | DAX1 inh-2 | hcDAF12 agonist | ssDAF12 agonist
Cc1ccc(NC(=O)CCNS(=O)(=O)c2ccc3c(c2)oc(=O)n3C)cc1 | 2 | 1 | 0 | 0 | -1
Cc1sc(NC(=S)NC(=O)c2ccccc2)c(C#N)c1C | 3 | 0 | 1 | 0 | -1
Cn1c(CNc2ccccc2F)nc2ccccc21 | 11* | . | . | 5 | 0
O=C(COC(=O)CSc1ccccc1)NC1CCS(=O)(=O)C1 (stereo not drawn) | -2 | 0 | 2 | 0 | -1
COc1cccc2cc(-c3nnc(-c4ccccc4)o3)c(=O)oc12 | 11* | 1 | 4 | 1 | -1
CC1=CCC(COC(=O)Nc2ccccc2)CC1 (stereo not drawn) | 11* | 3 | 3 | 2 | 0
COc1ccccc1C(=O)Nc1cccc(SC)c1 | 9 | -1 | 3 | 3 | 0
O=C(Nc1nccs1)c1ccc(Cl)nc1 | 3 | 0 | -1 | 5.9* | 0
CCCCCc1nnc(NC(=O)C2COc3ccccc3O2)s1 (stereo not drawn) | 4 | 2 | 0 | 5.6* | -1
Cc1ccc(-c2nc3ccccc3nc2Cl)cc1 | -1 | 1 | 1 | -2 | -1
COc1cc(OC)cc(C(=O)NC2=NCCS2)c1 | 3 | 0 | -1 | -1 | -1
O=c1c2ccccc2[nH]c(=S)n1CCN1CCc2ccccc2C1 | -2 | 0 | 4.3* | -1 | -1
COc1ccccc1OCC(=O)Nc1ccncc1 | -2 | 0 | 0 | -1 | 0
Cn1c(=O)[nH]c2ncn(C)c2c1=O | 11* | 1 | 0 | 0 | -1
CCC(=O)c1ccc(OC(=O)c2cnccn2)cc1 | 4 | 0 | 5.0* | 1 | -1
CS(=O)(=O)NCc1ccc(C(=O)O)cc1 | -2 | 1 | 1 | -1 | -1
CC(=O)N/C(=C\c1ccccc1)C(=O)OCC(=O)c1c(N)n(CC(C)C)c(=O)n(C)c1=O | -1 | 1 | 4.4* | -1 | -1
CC(=O)NCCC1CCN(C(=O)C2CCC(=O)N(C3CCCC3)C2)CC1 (stereo not drawn) | -2 | 0 | 0 | 0 | 1.6*
COC(=O)C(O)(NC(=O)OCc1ccccc1)C(F)(F)F (stereo not drawn) | 1 | 0 | 0 | -1 | -1
CCOC(=O)c1c(C)[nH]c(C(=O)COc2ccc3ccc(=O)oc3c2)c1C | -2 | 2 | 1 | 0 | -1
NC(=O)c1ncn([C@@H]2O[C@H](C(=O)N3CCN(Cc4ccccn4)CC3)[C@@H](O)[C@H]2O)n1 | 0 | 1 | . | 0 | 0
COc1cccc(NC(=O)c2ccccc2)c1 | 8 | 2 | 0 | 2 | -1
Cc1cc2c(=O)n(C)c(SCC(=O)Nc3ccccc3)nc2s1 | -4 | 0 | 4.8* | 1 | -1
COc1cc2cc(Oc3ccc4ccc(=O)oc4c3)c(=O)oc2cc1OC(C)=O | -2 | 1 | 9.8* | -3 | -2
CCCCN(C(C)=O)c1ccc2c(c1)C1CC2CCN1C(=O)OCc1ccccc1 (stereo not drawn) | -5 | -5 | -5 | -5 | -2
O=C(O)CN1C(=O)C=CC1=O | 3 | 0 | 4.7* | 1 | -1
O=C1C2CCCN2C(c2ccc(F)c(F)c2)N1c1cccc(Cl)c1 (stereo not drawn) | 0 | -1 | 4.4* | -1 | -1
O=C(Nc1cccc(Cl)c1)OCCN1CCCC12CCC(c1ccccc1)CC2 (stereo not drawn) | 3 | . | . | -2 | -2
CCCCCCP(=O)(O)c1ccccc1 | -1 | 0 | 6.1* | -1 | -1
O=C(N/N=C1\C2CN3CCN(C2)CC1(c1ccccc1)C3)c1ccc(F)cc1 | 10 | 1 | 2 | -1 | -2
